Compounds without any hit were thinned out: in the full panel of roughly 83,000, 20% have a hit.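 In brief: 96-well plates, 48 h treatment, single concentration, percent growth endpoint.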 Calls of active or inactive are those of the source. How the source made its calls: active means growth percent below 10; inactive means the rest.
How the values were obtained:
Assay in all cases: NCI-60 one-dose screen, 48 h (100 = growth as untreated, 0 = no growth, -100 = all killed)
[1] = tested on: NCI-H460 lung; settings: 10 µM unless noted
[2] = tested on: COLO 205 colon; settings: 10 µM
[3] = tested on: K-562 leukemia; settings: 10 µM unless noted
[4] = tested on: MALME-3M melanoma; settings: 10 µM unless noted
[5] = tested on: RXF 393 renal; settings: 10 µM unless noted
[6] = tested on: M14 melanoma; settings: 10 µM unless noted
[7] = tested on: SNB-75 CNS; settings: 10 µM unless noted
[8] = tested on: SNB-19 CNS; settings: 10 µM unless noted
[9] = tested on: SK-MEL-5 melanoma; settings: 10 µM unless noted
[10] = tested on: ACHN renal; settings: 10 µM unless noted
[11] = tested on: SR leukemia; settings: 10 µM
[12] = tested on: OVCAR-8 ovarian; settings: 10 µM unless noted
[13] = tested on: OVCAR-4 ovarian; settings: 10 µM unless noted
[14] = tested on: IGROV1 ovarian; settings: 10 µM
[15] = tested on: BT-549 breast; settings: 10 µM
[16] = tested on: MDA-MB-435 melanoma; settings: 10 µM unless noted
[17] = tested on: SW-620 colon; settings: 10 µM unless noted
[18] = tested on: HCC-2998 colon; settings: 10 µM unless noted
[19] = tested on: HCT-15 colon; settings: 10 µM
[20] = tested on: OVCAR-3 ovarian; settings: 10 µM unless noted

Measured: growth

CC1(C)N=C(N)N=C(N)N1c1cccc(C(=O)Nc2cccc(S(=O)(=O)F)c2)c1
active: [10] -26%
inactive: [1] 97.3% | [2] 120% | [3] 118% | [4] 88.9% | [5] 92.2% | [6] 102% | [7] 80.2% | [8] 97.3% | [9] 99.8% | [11] 104% | [12] 100% | [13] 100% | [14] 105% | [15] 107% | [16] 98.4% | [17] 93.5% | [18] 98.5%

O=[N+]([O-])c1ccc2cnn(CSP(=S)(c3ccccc3)c3ccccc3)c2c1
inactive: [2] 101% | [3] 19% | [4] 55.3% | [5] 70.1% | [6] 58.1% | [19] 48.1% | [7] 70.6% | [8] 88.6% | [9] 56% | [10] 74.8% | [12] 82.4% | [13] 73.1% | [14] 67.5% | [20] 71.6% | [15] 69.7% | [17] 31.7% | [18] 89%
active: [11] 9.77% | [16] -20.9%

Nc1cccc2c1Oc1ccccc1O2
active: [14] 2.63%
inactive: [1] 190% | [2] 134% | [3] 96.4% | [4] 97.3% | [5] 145% | [6] 108% | [19] 102% | [7] 133% | [9] 86% | [10] 99.2% | [11] 102% | [12] 104% | [13] 115% | [20] 103% | [15] 104% | [16] 105% | [17] 107% | [18] 109%
